Measurements published in ChEMBL document CHEMBL4513216, “Probing the Open Global Health Chemical Diversity Library for Multistage-Active Starting Points for Next-Generation Antimalarials” (ACS Infect Dis, 2020).
The whole screen tested about 65,000 compounds, of which about 2,100 (3.2%) showed an effect of 50% or more. The median lay at about -52%. The full list was thinned out, with strong results kept by preference.

Tested on: Plasmodium falciparum
Assay: Screen against P. falciparum Asexual Blood Stage (ABS), at 5uM
Assay type: functional, Dd2
Conditions: tested at 5 uM

Compared with `CCC(CN1CCCC1)NC(=O)Cc1c(C)[nH]c2cc(C)cc(C)c12` (stereo not drawn), `Cc1cc(C)c(CCNC(=O)CN2CCCN(C(N)=O)CC2)c(C)c1` is lower in INHIBITION: 61.6% for the first, -67.4% for the second.

First: Cc1cc(C)c(C(=O)NC(CN2CCCC2)c2ccccc2)c(=O)[nH]1 (stereo not drawn)
Second: O=C(NCCN1CCCC1)c1cc2c(s1)CCN2C(=O)c1ccccc1
The INHIBITION of the first is lower: -88.9% for the first, -40.6% for the second.

First: CC(=O)c1c(C)nn(CC(=O)N2CCCC2c2ccc(C(N)=O)s2)c1C (stereo not drawn)
Second: COCC(=O)N1CCCC1c1ccc(C(=O)NCCN2CCCCC2)s1 (stereo not drawn)
The INHIBITION of the first is lower: -149% for the first, -139% for the second.

Going from `CCN(CC)C(=O)CCc1nc(-c2cnn3c(C)cc(C)nc23)no1` to `CCc1noc(CN(CC)Cc2cc3ccc(F)cc3[nH]c2=O)n1`, the INHIBITION rises from -59.8% to -9.14%.

Compared with `COC[C@H]1CCC[C@]12CN(CCc1ccccc1)CCO2`, `O=C(NCCCN1CCOCC1)C(OC1CCCC1)c1ccccc1` (stereo not drawn) is higher in INHIBITION: -30.9% for the first, 53.1% for the second.

Going from `O=C1CC[C@H]2[C@H](CCN2S(=O)(=O)C2CC2)N1CCN1CCCC1` to `CN1CCN(CCNC(=O)C(OC2CCCC2)c2ccccc2)CC1` (stereo not drawn), the INHIBITION rises from -109% to 39.2%.

Compared with `CC(C)[C@H](N)CC(=O)Nc1nc(-c2cnc(N3CCOCC3)nc2)cs1`, `CC(C)CN1CCn2c(nc3cc(C(=O)NC(C)C)ccc32)C1` is higher in INHIBITION: -62.3% for the first, -53.7% for the second.

Compared with `CN1C[C@H](c2ccccc2)[C@H]2CN(C(=O)Cc3ccc(O)cc3)CC[C@H]21`, `CN1C[C@H](c2ccccc2)[C@H]2CN(C(=O)Cc3cccc(O)c3)CC[C@H]21` is lower in INHIBITION: 58% for the first, 48.1% for the second.

Compared with `Cc1ccsc1[C@@H]1CCN(C(=O)Cc2ccc(O)cc2)C[C@H]1O`, `CC(=O)N1CCCC1c1cccc(Cc2ccccc2F)n1` (stereo not drawn) is lower in INHIBITION: 11.1% for the first, -89.4% for the second.

Going from `COC(=O)[C@@H]1CCCN1C(=O)c1cn(C/C=C/c2ccccc2)nn1` to `Cn1cc(Cl)cc1C(=O)N1CCCN(Cc2ccccc2)CC1`, the INHIBITION rises from -29.2% to 50.9%.

First: CC(CCc1ccccc1)NC(=O)CNCCCN(C)C (stereo not drawn)
Second: CCN1CCOC(CNCc2ccccc2OCC(=O)N(C)C)C1 (stereo not drawn)
The INHIBITION of the first is lower: -20.5% for the first, -19.5% for the second.

Compared with `CN(C)C(=O)CN1C(=O)C[C@@H]2[C@@H]1CCN2Cc1cccc(C#N)c1`, `CN(C)C(=O)CN1CCCC1c1cccc(Cc2ccccc2F)n1` (stereo not drawn) is higher in INHIBITION: -63% for the first, 68.8% for the second.

Compared with `N[C@@H]1c2ccccc2C2(CCN(c3cc(C(F)(F)F)ccn3)CC2)[C@H]1O`, `CN(C)C1CCC2(CCN(Cc3cccnc3)CC2)c2ccccc21` (stereo not drawn) is higher in INHIBITION: -15.6% for the first, 31.3% for the second.

First: CC(=O)N1CCN(CCNc2ncc(Br)cc2C)CC1
Second: COC1CCN(CCNc2ncc(Br)cc2C)CC1
The INHIBITION of the first is lower: -22.7% for the first, 60.6% for the second.

Going from `CCc1cnc(C)nc1NCCN1CCC(O)CC1` to `Cc1noc(C(C)C)c1C(=O)NCCCN1CCCC1`, the INHIBITION falls from -27.7% to -39.2%.

Going from `Cc1ccc(CN2CCn3cc(CN4CCN(C)CC4)nc3C2)cc1` to `Cn1cc(CN2CCCN(C(=O)c3cc(Cl)cn3C)CC2)cn1`, the INHIBITION rises from -112% to -7.21%.

Going from `O=C(NCCN1CCOCC1)C(OC1CCCC1)c1ccccc1` (stereo not drawn) to `CCC1CN(CC(=O)NCCN2CCCC2)c2ccccc2S1` (stereo not drawn), the INHIBITION rises from -78% to 63.8%.

Going from `CN(C)CC(=O)N1CCC2(CC1)CN(c1ncccn1)CCO2` to `Cc1ccc2c(c1)CCC21CCN(C(=O)CN(C)C)CC1`, the INHIBITION rises from 5.56% to 50.7%.

Going from `Cc1ccc2c(c1)CCC21CCN(C(=O)CO)CC1` to `CN(C)CC(=O)N1CCC2(CCc3ccc(-c4ccncc4)cc32)CC1`, the INHIBITION falls from -19.8% to -41.7%.

First: CCCn1nc2c(cc1=O)CN(c1ncnc3ccsc13)CC2
Second: CCOCC1CN(C(=O)c2cccs2)Cc2cnn(CC3CC3)c21 (stereo not drawn)
The INHIBITION of the first is lower: -43% for the first, 18.5% for the second.

Going from `CSCc1noc(CNS(=O)(=O)c2cccc(C(=O)NC3CC3)c2)n1` to `CCc1noc(CN(CC)C(=O)C2CC(=O)N(Cc3ccncc3)C2)n1` (stereo not drawn), the INHIBITION falls from -45.3% to -125%.

Compared with `CC(C)n1cc(C(=O)NCCN(C)C)c2n[nH]c(=O)c-2c1`, `CC(C)c1nnc(NC(=O)NCc2cccnc2NCCN(C)C)s1` is lower in INHIBITION: -36.6% for the first, -89.9% for the second.

Compared with `CC(C)CC(NCc1cscn1)c1ccccn1` (stereo not drawn), `CC(C)CC(NCc1ccsc1)c1ccccn1` (stereo not drawn) is higher in INHIBITION: 32.3% for the first, 60% for the second.

First: CC(C)CC(NCc1cccs1)c1ccccn1 (stereo not drawn)
Second: COc1ccccc1CNC(Cc1cccs1)c1nc(C)cs1 (stereo not drawn)
The INHIBITION of the first is lower: -21.4% for the first, -11.1% for the second.

Compared with `CC(C)OCCC(=O)NCC(O)c1c(F)cccc1F` (stereo not drawn), `CC(O)CN1CCC(CNCc2cccc(OC(C)C)c2)CC1` (stereo not drawn) is higher in INHIBITION: -37.7% for the first, 62.4% for the second.

Going from `Cc1nc(NC(=O)NCc2cccnc2NCCN(C)C)sc1C` to `CN(C)CCNc1ncccc1CNC(=O)Nc1cc(F)cc(F)c1`, the INHIBITION rises from -8.39% to 55%.

Going from `Cc1noc(C)c1CNCC1CCN(CC(O)c2ccccc2)CC1` (stereo not drawn) to `Cc1ccc(CNCC2CCN(CC(O)c3ccccc3)CC2)o1` (stereo not drawn), the INHIBITION rises from 43.4% to 62.5%.

Compared with `CC(O)CN1CCC(CNCc2cccc(C(N)=O)c2)CC1` (stereo not drawn), `CC(O)CN1CCC(CNCc2cccc(C(=O)N(C)C)c2)CC1` (stereo not drawn) is lower in INHIBITION: -73.1% for the first, -81.9% for the second.

First: CC(O)CN1CCC(CNCc2ccccc2F)CC1 (stereo not drawn)
Second: CC(O)CN1CCC(CNCc2ccccc2C(F)(F)F)CC1 (stereo not drawn)
The INHIBITION of the first is lower: -0.868% for the first, 48.3% for the second.

Going from `CC(O)CN1CCC(CNCc2ccccc2OC(F)(F)F)CC1` (stereo not drawn) to `Cc1ncccc1CNCC1CCN(CC(O)c2ccccc2)CC1` (stereo not drawn), the INHIBITION falls from 67.7% to 31.4%.

First: COCC(Nc1ncnc2c1CCNCC2)c1ccccn1 (stereo not drawn)
Second: COc1nccnc1-c1cc(NC2CCCC2)nc2[nH]ccc12
The INHIBITION of the first is lower: -66.2% for the first, 18.8% for the second.

Compared with `CCOCC(=O)NCC1CCN(Cc2ccsc2)CC1`, `CCOCC1CN(C(=O)c2cccn2C)Cc2cnn(CC3CC3)c21` (stereo not drawn) is higher in INHIBITION: -90.6% for the first, 57.8% for the second.

Compared with `CN(C)Cc1ccnc(C2CCCN2Cc2ccc3ncccc3c2)n1` (stereo not drawn), `CN1CCCC1c1cccc(Cc2ccccc2F)n1` (stereo not drawn) is lower in INHIBITION: 42% for the first, -1.19% for the second.

Compared with `COc1cc(CNc2cc(-c3nncn3C)ccn2)cc(OC)c1OC`, `COc1cccc(CNC(Cc2cccs2)c2nc(C)c(C)s2)c1OC` (stereo not drawn) is lower in INHIBITION: -52.4% for the first, -80.8% for the second.

First: Cc1ccccc1-c1noc(CN2CCC(N3CCNC3=O)CC2)n1
Second: Cc1ccccc1OCC1CCCN(c2cc(N)nc(N)n2)C1 (stereo not drawn)
The INHIBITION of the first is lower: -80.6% for the first, 44.5% for the second.

First: CN1CCCC(CCCc2cccnc2)(C(N)=O)C1 (stereo not drawn)
Second: CCN1CCOC(CNCc2ccccc2OCc2cccnc2)C1 (stereo not drawn)
The INHIBITION of the first is lower: -103% for the first, 28.1% for the second.

First: COc1cc(-c2cc(NC3CCCC3)nc3[nH]ccc23)nc(N)n1
Second: Nc1ccnc(-c2cc(NC3CCNCC3)nc3[nH]ccc23)c1
The INHIBITION of the first is higher: 62.5% for the first, -29.8% for the second.

Going from `CCN(Cc1noc(CC(C)C)n1)Cc1cc2ccc(F)cc2[nH]c1=O` to `CCN(Cc1nc(COC)no1)Cc1cc2ccc(F)cc2[nH]c1=O`, the INHIBITION rises from -109% to 62.2%.

Going from `O=C(C[C@@H]1COC[C@H]2CN(CC3CCOCC3)C[C@@H]12)N1CCCCO1` to `O=C(N1CCCC1)N1CCC[C@]2(C[C@@H](Oc3ncccc3F)CO2)C1`, the INHIBITION falls from -22.4% to -39%.

Going from `CC(O)CN1CCN(C(=O)c2cc3ccccc3n2C)CC1` (stereo not drawn) to `Cc1ccc(C(=O)N2CCN(Cc3cccs3)CC2)n1C`, the INHIBITION rises from -75.1% to -20.2%.

Going from `CCC(C)(COc1ncccc1Cl)NCC(=O)NC1CCCCC1` (stereo not drawn) to `CN(C)C1CC2(CCN(C(=O)NC3CC3)CC2)c2ccccc21` (stereo not drawn), the INHIBITION rises from -85.6% to -42.2%.

Going from `CNC(=O)C1CCN(CC(=O)Nc2cc(C(C)C)no2)CC1` to `Cn1cc(Cl)cc1C(=O)N1CCN(Cc2cccs2)CC1`, the INHIBITION rises from -141% to 7.04%.

Going from `CCOCC1CN(C(=O)c2cnccn2)Cc2cnn(CC3CC3)c21` (stereo not drawn) to `COCCN1C[C@@H]2CN(c3ncc(F)cn3)C[C@@H]2C1=O`, the INHIBITION rises from -127% to -65.7%.

First: O=c1cc(CN2CCCCC2c2cccc(F)c2)[nH]c2ncnn12 (stereo not drawn)
Second: Cc1ccc(N2CCC(Nc3ccc4nnc(C)n4n3)CC2)nc1
The INHIBITION of the first is higher: -27.8% for the first, -89% for the second.

Compared with `COc1ccccc1C(=O)N1CCOCC1c1c(C)n[nH]c1C` (stereo not drawn), `Cc1n[nH]c(C)c1C1COCCN1C(=O)c1ccccc1` (stereo not drawn) is lower in INHIBITION: 57.5% for the first, -119% for the second.

First: Cc1n[nH]c(C)c1C1COCCN1C(=O)c1cccc(F)c1F (stereo not drawn)
Second: Cc1ccc(C(=O)N2CCCN(Cc3cccs3)CC2)n1C
The INHIBITION of the first is lower: 49.6% for the first, 55.6% for the second.

Going from `CCN1CCOC(CNCc2ccccc2OCc2ccccn2)C1` (stereo not drawn) to `CN1CCOC(CNCc2ccccc2OCc2ccccn2)C1` (stereo not drawn), the INHIBITION rises from 7.77% to 67.7%.

First: Cc1cnn(CCNCc2ccc(OCc3ccccn3)cc2)c1
Second: Cc1cnn(CCNCc2ccccc2OCc2ccccn2)c1
The INHIBITION of the first is lower: -12.3% for the first, 67% for the second.

Compared with `CN1CCOC(CNCc2ccc(OCc3ccccn3)cc2)C1` (stereo not drawn), `CCN1CCOC(CNCc2ccccc2OCc2ccncc2)C1` (stereo not drawn) is higher in INHIBITION: -15.8% for the first, 55.3% for the second.

Compared with `Cc1cnn(CCNCc2ccccc2OCc2ccncc2)c1`, `COc1ccccc1CNC(Cc1cccs1)c1nc(C)c(C)s1` (stereo not drawn) is higher in INHIBITION: 40.5% for the first, 59.8% for the second.

Going from `CNC(=O)c1nc(COc2ccc3c(c2)OCO3)no1` to `CCOc1ccc(CSC(C)c2nc(C)no2)nc1` (stereo not drawn), the INHIBITION falls from -139% to -173%.

First: Cc1ccc(C)c(S(=O)(=O)NC(=O)c2ccc(C)[nH]c2=O)c1
Second: Cc1ccc(-c2nc(CSCCC(=O)NC(N)=O)co2)cc1
The INHIBITION of the first is lower: -134% for the first, -132% for the second.

Compared with `O=S(=O)(c1cccs1)N1CC[C@@H](O)[C@@H]1Cc1ccncc1`, `Cn1cc(Cl)cc1C(=O)N1CCCN(Cc2cccs2)CC1` is lower in INHIBITION: -17% for the first, -60.9% for the second.

Going from `CSCC(CCO)NC(=O)Nc1cc(F)ccc1C` (stereo not drawn) to `Fc1ccc(CNCc2nnc3n2CC(C(F)(F)F)CC3)c(F)c1` (stereo not drawn), the INHIBITION rises from -130% to -35%.
